Shown are actives, neighbours in structure and some others; about 4.6% of the full set was active somewhere.
Tau fibril ThT = inhibitors of human tau fibril formation, thioflavin T binding; P10636; recombinant tau K18 P301L, heparin-induced fibrillization, ThT fluorescence; Potency, µM (doses to about 57.4 µM), actives largely listed as inhibitors; 270,000 tested, 2.1% active; note: nearly all actives have a fitted effect of over 55% in size
Target sequence (P10636 561-689 P618L limits assumed): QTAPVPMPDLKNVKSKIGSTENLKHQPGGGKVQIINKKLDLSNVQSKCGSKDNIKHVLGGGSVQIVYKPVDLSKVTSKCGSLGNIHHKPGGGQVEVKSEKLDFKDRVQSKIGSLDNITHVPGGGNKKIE
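ThT emission at 510 nm, taken 1 hr after adding 30 uM dye, quantifies aggregates formed when 20 uM heparin acts on human tau K18 P301L for 6 hr at 37 C.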
TRb-SRC2 inh = TRbeta-SRC2 interaction inhibition. 280,000 tested, 0.065% active. Potency, µM (series often up to 106 µM), hits mostly inhibitors. P10828. TRbeta-SRC2 peptide binding, fluorescence polarization; receptor liganded with 1 µM T3; note: nearly all actives have a fitted effect of over 50% in size
Target sequence (P10828 whole entry, looked up): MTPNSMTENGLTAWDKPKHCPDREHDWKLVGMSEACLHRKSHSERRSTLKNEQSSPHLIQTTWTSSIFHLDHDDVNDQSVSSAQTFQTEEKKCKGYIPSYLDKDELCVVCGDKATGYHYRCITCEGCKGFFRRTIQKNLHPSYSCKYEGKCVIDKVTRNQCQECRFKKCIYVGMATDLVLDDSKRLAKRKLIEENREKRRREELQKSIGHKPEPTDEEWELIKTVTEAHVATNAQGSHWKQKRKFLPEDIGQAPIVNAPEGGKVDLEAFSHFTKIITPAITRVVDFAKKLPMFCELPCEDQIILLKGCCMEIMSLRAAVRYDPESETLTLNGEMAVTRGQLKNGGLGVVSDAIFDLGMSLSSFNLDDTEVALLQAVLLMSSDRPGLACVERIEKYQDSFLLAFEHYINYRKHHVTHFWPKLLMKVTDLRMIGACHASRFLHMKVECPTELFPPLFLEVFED
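A fluorescence polarization screen tested compounds at multiple concentrations against complex formation between 0.6 uM TRb ligand-binding domain and 20 nM Texas Red SRC2 peptide, with 1 uM T3 present; readout after 5 hr.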
Tau fluor cs = counter-screen for tau fibril formation inhibitors; AID 1463; 280,000 tested, 0.93% active; tau K18 P301L Alexa594 fluorescence, heparin fibrillization; Potency, µM (top dose mostly 57.7 µM); note: nearly all actives have a fitted effect of over 55% in size
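Human tau K18 P301L (15 uM unlabeled, 0.24 uM Alexa 594-labeled) in 100 mM sodium acetate pH 7 with 20 uM heparin, 6 hr at 37 C. ThT 30 uM added, 1 hr ambient; Alexa 594 FP and total fluorescence read at 555/632 nm.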
TexasRed fluor = alters Texas Red total fluorescence, flagging assay interference; TRb/SRC2 Texas Red total fluorescence interference; Potency, µM (series often up to 106 µM); 280,000 tested, 0.29% active; active = well fitted curve in either direction with a large enough effect; inconclusive = small, poorly fitted or top-dose-only effect
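Human TRβ ligand-binding domain (0.6 uM) and Texas Red SRC2 peptide (20 nM) in Tris buffer with 1 uM T3 and 5% DMSO were incubated with pinned compound for 5 hr at ambient temperature. Total fluorescence was computed as S + 2P (555/632 nm).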
Tau FP inhib = inhibitors of human tau fibril formation. Potency, µM (series often up to 57.7 µM), actives largely listed as inhibitors. AID 1468. 280,000 tested, 0.39% active. P10636. K18 P301L tau heparin fibrillization, Alexa594 FP, 6 h; note: nearly all actives have a fitted effect of over 55% in size
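Compound effects on tau fibrillization are measured by Alexa 594 fluorescence polarization (ex 555, em 632 nm). K18 P301L tau is used at 15 uM with 0.24 uM labeled tracer, and 20 uM heparin induces aggregation over 6 hr at 37 C.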
PNC assembly inh = blocks assembly of the perinucleolar compartment; activity change (PNC), negative = inhibition, % at 10 µM; PC3M PTB-GFP, PNC prevalence imaging, 16 h; active compounds read low; 140,000 tested, 3.1% active;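 active = readout at or below -70, meaning at least 70% loss of cells showing the perinucleolar compartment, a nuclear body marking cancer cells; inconclusive = readout between -30 and a set limit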
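Compounds are pinned in duplicate onto adhered PC3M cells stably expressing GFP-tagged PTB and incubated 16 h at 37 C. Cells are then fixed, nuclei stained with Hoechst, and PNC-positive cells counted.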
Numbers stand for hits; . = inactive; ? = inconclusive; / = no result shown; [ ] = remark or other dose. Unless noted, calls come from the whole dose curve; as a rule, active = well fitted curve in the direction sought with a large enough effect; inconclusive = small, poorly fitted or top-dose-only effect, or another doubt; inactive = no such curve, though single readings can be large; an effect the other way counts as inactive or inconclusive.

SMILES	Tau fibril ThT	TRb-SRC2 inh	Tau fluor cs	TexasRed fluor	Tau FP inhib	PNC assembly inh
CCOc1ccccc1NC(=O)C1CCCN1S(=O)(=O)c1ccc2nc(-c3ccccc3)[nH]c2c1 (stereo not drawn)	.	.	10µM[quencher]	.	?	/
O=C(NCc1nnc(SCc2ccccc2)n1-c1ccccc1)C12CC3CC(CC(C3)C1)C2	.	.	.	.	.	.
Oc1ccc(NCc2cccc(OCc3ccccc3)c2)cc1	28µM	32µM	?	.	?	/
CN(CCO)c1cc(Sc2nc3ccccc3s2)c2nonc2c1[N+](=O)[O-]	28.2µM	.	?	.	.	.
O=C(CCNc1ccc(F)cc1)c1cccc([N+](=O)[O-])c1	?	.	15.8µM[quencher]	.	.	.
Cc1cccc(C(O)(C(=O)NNc2ccc3ccccc3n2)c2cccc(C)c2)c1	.	.	.	.	.	.
CC(C)Cc1nc2oc3c(NCc4cccnc4)ncnc3c2c2c1CCC2	.	.	.	.	.	?
CCn1cc(/C=N\NC(=O)Cc2ccc(Cl)cc2)cn1	.	.	.	.	.	-99
CCOc1ccc(Nc2nc3c(S(=O)(=O)c4ccc(C(C)C)cc4)nnn3c3ccsc23)cc1	.	.	?	.	.	/
O=C(C[n+]1cc(-c2ccccc2)n2c1CCC2)N1c2ccccc2Sc2ccccc21	.	.	.	.	.	-119
N#Cc1c(NC(=O)/C=C/c2ccco2)sc2c1CCCC2	?	.	.	.	.	-112
Cn1cccc1Cc1nnc(SCC(=O)N2CCCc3ccccc32)n1-c1ccc(F)cc1	.	.	.	.	.	.
COc1ccc(OCC(=O)N/N=C/C=C/c2ccccc2)cc1	?	.	.	.	.	-115
COc1ccc(NC(=O)Nc2ccc3c(c2)N(C)C(=O)CS3)cc1Cl	?	.	6.3µM[quencher]	.	?	.
CCOc1ccccc1CNC(=O)c1ccc(NC(=O)N2CC(C)Sc3ccccc32)cc1 (stereo not drawn)	.	.	.	.	.	/
CN1/C(=C\C=C2/C(=O)Oc3ccccc3C2=O)C(C)(C)c2ccccc21	?	.	?	.	.	-91
COc1ccc(-c2c(C)nn(-c3ccccc3)c2N)cc1	.	.	.	.	.	.
COc1cc([N+](=O)[O-])ccc1NC(=O)Nc1ccc2c(c1)OCCO2	13µM	.	16µM[quencher]	.	?	/
Cc1nc(NC(=O)c2ccccc2)sc1-c1csc(NCCc2ccccc2)n1	16µM	.	16µM[quencher]	.	?	.
O=C(CNc1ccccc1)N/N=C/c1c[nH]c2ccccc12	.	.	.	.	.	-119
CCC(=C(c1ccc(OC)cc1)c1ccc(OC)cc1)c1cn(CC(O)CN(CCO)CCO)c2ccccc12 (stereo not drawn)	?	.	13µM[quencher]	.	.	/
Cc1ccc(S(=O)(=O)NC(=O)Nc2ncc3c(n2)CC(c2ccco2)CC3=O)cc1 (stereo not drawn)	.	.	.	.	.	-97.2
Nc1cccn2c(-c3ccc(Cl)c(Cl)c3)cnc12	13µM	.	?	.	.	/
C=CCn1cnc2c(c1=O)c1nc3ccccc3nc1n2Cc1ccccc1	.	.	.	.	.	.
Cc1nc(Nc2ccc(F)cc2)nc(Nc2ccc(F)cc2)c1[N+](=O)[O-]	.	.	.	.	.	/
SMILES	Tau fibril ThT	TRb-SRC2 inh	Tau fluor cs	TexasRed fluor	Tau FP inhib	PNC assembly inh
Clc1cccc(-c2cc3nc4c(c(N5CCOCC5)n3n2)CCCC4)c1	?	.	.	.	.	.
COc1ccc(CN2C(=O)c3ccccc3C(/C=N\OCc3ccc(F)cc3)C2=O)cc1 (stereo not drawn)	.	.	.	.	.	.
COc1cccc(CNCCCSc2nnnn2C)c1	.	.	.	1000µM[quencher]	.	/
NNc1nc2c(Cl)ccc(Cl)c2s1	11µM	.	10µM[quencher]	.	?	.
Cc1ccc(-n2c(C)cn(C(=O)c3ccccc3)c2=S)cc1	.	.	.	.	.	?
COc1ccc(OCc2nnnn2-c2ccccc2)cc1	.	.	.	.	.	-93
CCC1CCCCN1C(=O)Cn1c(=O)n(CCCCCC(=O)NCc2ccc(F)cc2)c(=O)c2sccc21 (stereo not drawn)	.	.	.	.	.	/
COc1ccc(NC(=O)c2cc(S(=O)(=O)NCC3COc4ccccc4O3)ccc2F)cc1 (stereo not drawn)	.	.	?	.	.	.
Cc1nn(-c2ccccc2)c2c1C(c1ccncc1)C(C#N)=C(N)O2 (stereo not drawn)	?	.	.	.	?	.
O=C(O)CCN1C(=O)S/C(=C\c2cccnc2)C1=O	.	.	.	.	.	/
C=CCn1c(NC(=O)c2ccco2)c(S(=O)(=O)c2ccccc2)c2nc3ccccc3nc21	.	.	.	.	.	?
O=C(Nc1ccc(Cl)c(Cl)c1)Nc1ccc(N2CCCC2)c(S(=O)(=O)Nc2ccccc2Cl)c1	?	.	4µM[quencher]	.	.	.
CC1=C(C#N)C(c2ccc(O)cc2)C(C#N)=C(C)N1	.	.	.	.	.	/
COc1ccc(-n2c(Cc3ccccc3)nnc2SCC(=O)N2CCCc3ccccc32)cc1	?	.	.	.	.	-100.0
CCCCCNC(=O)c1ccc2c(=O)[nH]c3c(C(=O)NCC4CCCO4)sc(=S)n3c2c1 (stereo not drawn)	14µM	.	.	.	.	.
Oc1ccc(Cl)cc1C=Nc1ccc2c3c(cccc13)CC2	?	.	.	.	.	?

Source: PubChem
